We go through 13 compounds from PubChem BioAssay.

The nature of assay [1]: inhibitors of TNFa-induced NFkB p65 translocation, primary screen, imaging, HUVEC, MLSMR starter and 10KST1 sets (AID 438;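 active = inhibition above 20% together with a positive visual image hit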;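 note: compound added about 3h40 before a 20 min TNFalpha stimulation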;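 for inhibition: signal is the nuclear over cytoplasmic p65 intensity ratio per well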). The following applies: HUVEC TNFa-induced p65 nuclear translocation; cell count: measured here: nuclei count (cytotoxicity indicator), at 2.08 µM; inhibition: at 2 µM, stronger effect = higher value, 0% TNFa-plus-vehicle, 100% no-TNFa wells.
The nature of assay [2]: inhibitors of mutant huntingtin aggregation, primary screen, imaging, exon1htt(103Q)mCFP cells, high-content imaging (AID 483;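 active = visual image review flags a hit and inhibition of aggregation exceeds 20%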;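 note: compound exposure lasted 3 days before fixation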;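 for nuclei count: percent of the per-plate median nuclei count of sample wells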). The following applies: exon1htt(103Q)mCFP cell line, aggregate imaging, at 2 µM; inhibition of aggregation: stronger effect = higher value; nuclei count: measured here: cell count, toxicity.
Assay [3] can be described thus: inhibitors of E-selectin induction by TNFa, primary screen, imaging, HUVEC, immunofluorescence, MLSMR starter and 10KST1 sets (AID 487;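 active = visually confirmed hit in the image check and inhibition above 20%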;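 for inhibition: signal is fraction of cell area covered by stained E-selectin grains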;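 for nuclei count: 100% = median nuclei count of all wells on the same plate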). The following applies: HUVEC TNFalpha-induced E-selectin immunofluorescence imaging, at 2 µM; inhibition: stronger effect = higher value; nuclei count: measured here: cell number, toxicity.
Assay [4] has as its target Voltage-gated potassium channel subunit beta-2 (Rattus norvegicus) (UniProt P62483). The assay is described as follows: KvBeta enzyme negative modulators, primary screen, biochemical, NADPH fluorescence (AID 622;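 active = fluorescence slope higher than the sample average by over 3 SD, cut at about -0.22 in these data, passing the limit was not always enough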;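 note: slope of raw intensity against log time taken from 70 to 1610 s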). The following applies: recombinant KvBeta, 4-cyanobenzaldehyde reduction, at 10 µM, stronger effect = higher value.
The target is the same in assay [5]. Kind of assay: KvBeta positive modulators, primary screen, biochemical, NADPH fluorescence (AID 623).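 Note: fluorescence intensity change per second fitted from 20 to 320 s.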 The following applies: Recombinant KvBeta, NADPH fluorescence decrease slope, 10 min; at 10 µM; stronger effect = lower value.
The target of assay [6] is Alpha-2C adrenergic receptor (Homo sapiens) (UniProt P18825). Kind of assay: modulators of alpha2C/GIRK thallium flux, primary screen, cell-based, HEK293 alpha2C/GIRK1/2 (AID 624;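 active = fluorescence slope after compound addition differing from the mean of all screened samples at 99.7% confidence, in either direction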;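 note: slope of fluorescence ratio to pre-addition baseline per second over 15 to 24 s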). The following applies: thallium flux BTC fluorescence, at 10 µM, actives lie on both sides.
A short description of assay [7]: inhibitors of Sendai virus-induced IRF3 signaling, primary screen, TLR/RLR signaling modifier project, cell-based, Sendai virus stimulus, luciferase, 10K MLSCN set (AID 602276;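 active = inhibition at or above 50% at 10 µM; inactive = inhibition below 50%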;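 note: firefly luciferase from ISG56 promoter only with Renilla not read in this screen; 0% = Sendai virus plus DMSO and 100% = medium plus DMSO without virus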). The following applies: HEK293 RL24 IRF3 luciferase reporter, at 10 µM, stronger effect = higher value.
Assay [8] can be described thus: inhibitors of poly I:C-induced TLR3 signaling, primary screen, cell-based, poly I:C stimulus, luciferase, 10K MLSCN set (AID 602277;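 active = inhibition of the reporter signal at or above 50%; inactive = inhibition below 50%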). The following applies: HEK293-TLR3 RL24 IRF3 luciferase reporter, at 10 µM, stronger effect = higher value. In general terms: Reporter assays use an easily measured gene product as a stand-in for the process of interest.

Calls of active or inactive are those of the source.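 Rule for the calls, unless noted: active = NADPH fluorescence slope more negative than the mean of all samples by about 3 SD, 99.7% confidence; inactive = the rest.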

Chain of Alpha-2C adrenergic receptor (Homo sapiens) (P18825 whole entry, looked up): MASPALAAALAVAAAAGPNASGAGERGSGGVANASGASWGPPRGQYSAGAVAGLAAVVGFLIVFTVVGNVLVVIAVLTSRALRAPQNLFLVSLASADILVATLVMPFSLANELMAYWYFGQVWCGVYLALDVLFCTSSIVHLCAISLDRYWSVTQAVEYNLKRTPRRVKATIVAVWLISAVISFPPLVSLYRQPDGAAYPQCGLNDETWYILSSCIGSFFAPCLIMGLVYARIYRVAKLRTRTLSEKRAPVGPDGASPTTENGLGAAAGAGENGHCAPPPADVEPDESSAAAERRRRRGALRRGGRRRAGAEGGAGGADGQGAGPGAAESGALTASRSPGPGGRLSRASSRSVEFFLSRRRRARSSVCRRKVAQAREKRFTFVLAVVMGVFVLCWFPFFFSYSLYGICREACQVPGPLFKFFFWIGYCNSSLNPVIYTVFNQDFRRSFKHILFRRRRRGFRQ
Chain of Voltage-gated potassium channel subunit beta-2 (Rattus norvegicus) (P62483 whole entry, looked up): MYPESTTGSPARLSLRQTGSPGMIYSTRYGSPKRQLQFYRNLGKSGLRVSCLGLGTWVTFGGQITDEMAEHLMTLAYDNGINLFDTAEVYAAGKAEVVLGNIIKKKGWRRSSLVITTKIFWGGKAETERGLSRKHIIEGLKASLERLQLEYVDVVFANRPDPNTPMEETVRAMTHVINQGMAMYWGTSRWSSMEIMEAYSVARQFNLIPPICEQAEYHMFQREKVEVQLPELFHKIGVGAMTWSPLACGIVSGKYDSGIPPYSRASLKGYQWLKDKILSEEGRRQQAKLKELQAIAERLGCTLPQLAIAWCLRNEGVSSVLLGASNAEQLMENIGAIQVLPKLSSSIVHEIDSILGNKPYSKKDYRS

With `O=C(Nc1ccc(F)cc1)N(CCCN1CCOCC1)Cc1cc2cc3c(cc2[nH]c1=O)OCO3`, in assay [1], the cell count turned out to be 633. In addition, the inhibition (as a rule, the relative decrease from the control value, in per cent) in assay [1] was -3% (inactive); in assay [3] it was -27.7% (inactive); in assay [7], 15.6% (inactive); in assay [8], 28.6% (inactive). Moreover, the inhibition of aggregation in assay [2] was -34.9% (inactive). The results for the nuclei count in assay [2] and in assay [3] were 105% and 114%, respectively. Also, in assay [4], the fluorescence slope is -0.362 (inactive). In addition, in assay [5], the NADPH fluorescence slope is -4.4e-05 (inactive). Moreover, in assay [6], the slope was 0.00497 (inactive).
For the compound `CN1CCN(C(c2cccc(C(F)(F)F)c2)c2nnnn2C(C)(C)C)CC1` (stereo not drawn), the cell count in assay [1] came to 337. Also, the inhibition was -6% (inactive) in assay [1], -68.4% (inactive) in assay [3], 19.1% (inactive) in assay [7] and 22.7% (inactive) in assay [8]. The inhibition of aggregation in assay [2] was 32.7% (inactive). Besides, the nuclei count in assay [2] turned out to be 73.7%; in assay [3] it was 94.8%. The fluorescence slope in assay [4] was -0.591 (inactive). In addition, the NADPH fluorescence slope in assay [5] is -2.7e-05 (inactive). In assay [6], the slope was 0.00442 (inactive).
On to `C=C(C)c1cccc(C(C)(C)NC(=O)NCC2CCCO2)c1` (stereo not drawn), for which the cell count in assay [1] is 496. For the same compound, the inhibition is 2.3% (inactive) in assay [1], -31.1% (inactive) in assay [3], 7.08% (inactive) in assay [7] and 9.27% (inactive) in assay [8]. The inhibition of aggregation in assay [2] was -23% (inactive). For the same compound, the nuclei count in assay [2] worked out at 108%; in assay [3], 113%. For the same compound, in assay [4], the fluorescence slope was -0.362 (inactive). Besides, in assay [5], the NADPH fluorescence slope was -5.6e-05 (inactive). Moreover, the slope in assay [6] was 0.0056 (inactive).
For the compound `Cc1cccc(Cc2nnc(NC(=O)c3cccc(S(=O)(=O)N4CCOCC4)c3)s2)c1`, in assay [1], the cell count was determined as 424. Besides, the inhibition in assay [1] was -5.5% (inactive); in assay [3], 0.9% (inactive); in assay [7], 14.3% (inactive); in assay [8], 30.6% (inactive). Further, in assay [2], the inhibition of aggregation was -0.5% (inactive). The nuclei count in assay [2] was 106%; in assay [3], 126%. In assay [4], the fluorescence slope is -0.422 (inactive). For the same compound, in assay [5], the NADPH fluorescence slope is -7.5e-06 (inactive). For the same compound, in assay [6], the slope was 0.00421 (inactive).
As to `CCOC(=O)CN(C(=O)c1ccccc1)c1ccccc1C`, in assay [1], the cell count is 600. For the same compound, the inhibition was -2.5% (inactive) in assay [1], 36% (inactive) in assay [3], 3.43% (inactive) in assay [7] and 31% (inactive) in assay [8]. Also, the inhibition of aggregation in assay [2] is -11.5% (inactive). In addition, the results for the nuclei count in assay [2] and in assay [3] were 108% and 72.6%, respectively. The fluorescence slope in assay [4] is -0.419 (inactive). The NADPH fluorescence slope in assay [5] is 1.1e-05 (inactive). Also, in assay [6], the slope was 0.00342 (inactive).
In the case of `COC(=O)c1ccsc1NC(=O)CN1C(=O)CCC1=O`, the cell count in assay [1] was 479. Further, the inhibition is -5.9% (inactive) in assay [1], -15.8% (inactive) in assay [3], -11.8% (inactive) in assay [7] and -9.21% (inactive) in assay [8]. Further, the inhibition of aggregation in assay [2] was 2.9% (inactive). Moreover, the nuclei count stood at 86.8% in assay [2] and 100% in assay [3]. In assay [4], the fluorescence slope is -0.476 (inactive). The NADPH fluorescence slope in assay [5] was -3.2e-05 (inactive). For the same compound, the slope in assay [6] was 0.0049 (inactive).
Take `O=C(NCc1ccc2c(c1)OCO2)C1CCC(CNS(=O)(=O)c2ccccc2)CC1` (stereo not drawn): the cell count in assay [1] was found to be 316. Besides, the inhibition is 8.9% (inactive) in assay [1], -4.9% (inactive) in assay [3], 11.6% (inactive) in assay [7] and 26.6% (inactive) in assay [8]. In assay [2], the inhibition of aggregation is -31.1% (inactive). Besides, the nuclei count was found to be 111% in assay [2] and 116% in assay [3]. The fluorescence slope in assay [4] is -0.489 (inactive). Also, the NADPH fluorescence slope in assay [5] was 1.3e-05 (inactive). The slope in assay [6] is 0.00655 (inactive).
As to `CCOc1ccccc1NC(=O)CN(c1ccc(C)cc1)S(=O)(=O)c1c(C)noc1C`, the cell count in assay [1] is 322. Moreover, the inhibition was 2.2% (inactive) in assay [1], 35.2% (inactive) in assay [3], 6.02% (inactive) in assay [7] and 28.1% (inactive) in assay [8]. Further, the inhibition of aggregation in assay [2] was 20.6% (inactive). Also, the results for the nuclei count in assay [2] and in assay [3] were 97.9% and 64.7%, respectively. The fluorescence slope in assay [4] is -0.606 (inactive). Also, the NADPH fluorescence slope in assay [5] is -6.6e-05 (inactive). Further, the slope in assay [6] is 0.00658 (inactive).
On to `COc1ccc(CNc2oc(-c3ccccc3)nc2C#N)cc1`, for which the cell count in assay [1] turned out to be 458. The inhibition in assay [1] was 5% (inactive); in assay [3] it was -19.4% (inactive); in assay [7], -29.8% (inactive); in assay [8], -35.1% (inactive). For the same compound, the inhibition of aggregation in assay [2] is -12.2% (inactive). The nuclei count was determined as 99.5% in assay [2] and 67.2% in assay [3]. Moreover, the fluorescence slope in assay [4] was -0.523 (inactive). For the same compound, the NADPH fluorescence slope in assay [5] is 2.8e-05 (inactive). For the same compound, in assay [6], the slope is 0.00683 (inactive).
In the case of `COc1cc2c(cc1OC)C(C)N(C(=O)c1cc3n(n1)C(C(F)(F)F)CC(c1ccco1)N3)CC2` (stereo not drawn), in assay [1], the cell count worked out at 591. The inhibition is 9.6% (inactive) in assay [1], -22% (inactive) in assay [3], 25.6% (inactive) in assay [7] and 19.1% (inactive) in assay [8]. Further, in assay [2], the inhibition of aggregation is -0.8% (inactive). Further, the nuclei count was 97.6% in assay [2] and 96.6% in assay [3]. For the same compound, in assay [4], the fluorescence slope is -0.613 (inactive). In assay [5], the NADPH fluorescence slope was 1.3e-05 (inactive). The slope in assay [6] was 0.00369 (inactive).
As to `CC(=O)N1CCN(C(C)=O)C1c1ccccc1`, in assay [1], the cell count was 464. Moreover, the inhibition was 6% (inactive) in assay [1], -231% (inactive) in assay [3], -22% (inactive) in assay [7] and -25.1% (inactive) in assay [8]. In addition, the inhibition of aggregation in assay [2] is -9.6% (inactive). The figures for the nuclei count in assay [2] and in assay [3] were 106% and 133%, respectively. For the same compound, the fluorescence slope in assay [4] is -0.376 (inactive). Also, the NADPH fluorescence slope in assay [5] is 5.2e-06 (inactive). Also, the slope in assay [6] was 0.00709 (inactive).
With `Clc1cccc(N2CCN(Cc3nc(-c4ccccc4)no3)CC2)c1`, the cell count in assay [1] was found to be 716. The inhibition in assay [1] is -1.1% (inactive); in assay [3], -43.3% (inactive); in assay [7], 2.81% (inactive); in assay [8] it was 29.2% (inactive). For the same compound, the inhibition of aggregation in assay [2] is 8.5% (inactive). The nuclei count in assay [2] was determined as 112%; in assay [3], 122%. In assay [4], the fluorescence slope was -0.541 (inactive). Also, the NADPH fluorescence slope in assay [5] was -9e-05 (inactive). Also, in assay [6], the slope was 0.00744 (inactive).
In the case of `COc1ccc2oc(=O)c(C(=O)N3CCN(c4ccccc4F)CC3)cc2c1`, the cell count in assay [1] was determined as 365. Besides, the inhibition in assay [1] was -0.4% (inactive); in assay [3], -15.2% (inactive); in assay [7] it was 16.3% (inactive); in assay [8], 21.2% (inactive). The inhibition of aggregation in assay [2] was -3.7% (inactive). Also, the figures for the nuclei count in assay [2] and in assay [3] were 95.9% and 109%, respectively. Also, the fluorescence slope in assay [4] was -0.335 (inactive). For the same compound, the NADPH fluorescence slope in assay [5] is 2.4e-05 (inactive). In addition, the slope in assay [6] was 0.00535 (inactive).
